Measurements as given in article PMC4336329 (PLoS ONE, 2015).
In all, about 310,000 compounds went through this assay and about 14,000 (4.5%) showed an effect of 50% or more. Effects have a minus sign here. The sample as a whole holds a higher share of strong results than the screen did.

molecular target: human ether-à-go-go-related gene (hERG) potassium channel (human, UniProt Q12809); assay: primary screen, population patch clamp on CHO cells stably expressing hERG; higher = less effect of the substance
Sequence (Q12809 whole entry, looked up): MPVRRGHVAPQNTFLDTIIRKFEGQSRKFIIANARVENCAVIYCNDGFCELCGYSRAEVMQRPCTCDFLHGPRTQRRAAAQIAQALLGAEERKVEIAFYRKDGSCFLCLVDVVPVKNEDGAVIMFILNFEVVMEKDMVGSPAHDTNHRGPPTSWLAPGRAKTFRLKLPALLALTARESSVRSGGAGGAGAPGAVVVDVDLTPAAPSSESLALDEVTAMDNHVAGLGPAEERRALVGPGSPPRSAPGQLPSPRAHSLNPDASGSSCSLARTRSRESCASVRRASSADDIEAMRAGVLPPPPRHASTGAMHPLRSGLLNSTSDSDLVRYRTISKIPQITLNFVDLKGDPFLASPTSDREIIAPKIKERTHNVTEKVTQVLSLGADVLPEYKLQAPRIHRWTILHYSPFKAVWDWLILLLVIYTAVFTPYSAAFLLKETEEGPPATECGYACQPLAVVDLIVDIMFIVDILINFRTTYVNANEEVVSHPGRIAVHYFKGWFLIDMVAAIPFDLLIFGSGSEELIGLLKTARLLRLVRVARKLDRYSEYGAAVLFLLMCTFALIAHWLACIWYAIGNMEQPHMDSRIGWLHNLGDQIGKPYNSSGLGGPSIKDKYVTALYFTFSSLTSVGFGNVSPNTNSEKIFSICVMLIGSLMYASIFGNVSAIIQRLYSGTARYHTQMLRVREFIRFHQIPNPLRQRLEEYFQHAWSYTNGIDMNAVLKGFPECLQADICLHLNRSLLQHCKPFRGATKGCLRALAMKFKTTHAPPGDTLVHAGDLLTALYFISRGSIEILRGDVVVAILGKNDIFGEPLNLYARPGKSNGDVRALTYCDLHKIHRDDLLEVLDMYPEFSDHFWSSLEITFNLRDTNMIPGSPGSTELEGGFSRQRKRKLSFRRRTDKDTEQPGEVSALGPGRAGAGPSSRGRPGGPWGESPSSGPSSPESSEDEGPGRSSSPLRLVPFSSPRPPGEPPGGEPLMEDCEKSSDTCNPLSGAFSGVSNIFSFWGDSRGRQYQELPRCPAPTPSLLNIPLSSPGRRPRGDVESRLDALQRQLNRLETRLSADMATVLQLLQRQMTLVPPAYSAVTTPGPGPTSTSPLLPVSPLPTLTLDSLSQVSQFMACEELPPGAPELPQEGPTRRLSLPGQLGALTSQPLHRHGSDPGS
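Also: peak tail current of the secondary pulse compared with the same well before compound.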

SMILES | hERG current change (%, negative = inhibition) at 10uM [%]
Cc1ccc(S(=O)(=O)c2cnc(-c3ccccc3)nc2N2CCCCC2)cc1 | 25.7
Cl.Oc1ccccc1Nc1nc(NCc2ccccc2)c2ccccc2n1 | -1.42
O=C(Nc1ccc(Cl)cc1)c1ccc(Br)cc1F | 14.4
O=C(Nc1ccc(S(=O)(=O)Nc2ncccn2)cc1)C12CC3CC(CC(C3)C1)C2 | 13.4
CCCCN(CCCC)C(=O)c1sc2nc(N3CCOCC3)c3c(c2c1N)CCCC3 | 9
COC(=O)c1c(NC(=O)Cc2ccccc2)sc2c1CCN(C(C)C)C2.Cl | -61.4
CN1CCN(C(=O)c2cc3c(=O)n4ccccc4nc3s2)CC1 | -2.57
COc1cccc(-n2cc(CNCc3c(C(=O)N(C)C)nc4ccc(Cl)cn34)cn2)c1 | -55.9
CCn1nc(C(=O)OCC(=O)c2cc(C)n(Cc3cccs3)c2C)c2ccccc2c1=O | 7.14
CCc1ccc2[nH]c(=O)c(CN(Cc3ccccc3)C(=O)Nc3ccccc3OC)cc2c1 | 4.2
Cc1ccc(F)cc1NC(=O)c1sc2ncn(CC(=O)N3CCN(c4ccccn4)CC3)c(=O)c2c1C | -5.06
CCn1c2ccccc2c2cc(CC(N)=O)ccc21 | 5.3
CC(c1ccccc1)n1c(-c2ccccc2F)n[nH]c1=S (stereo not shown) | -11.9
CN(C)c1ccc(S(=O)(=O)N2CCCCC2)cc1NC(=O)CN1C(=O)NC2(CCCC2)C1=O | 8.25
CCCCN(CCCC)CCNC(=O)CN1C(=O)COc2ccc(S(=O)(=O)N3CCOCC3)cc21 | -42.3
Cn1cccc1CC(=O)NNC(=S)NC(=O)c1ccccc1Br | 13.1
CCOC(=O)C1=C(C)N(CC(C)C)C(=O)/C1=C\c1ccc(OCC(=O)Nc2ccccc2)cc1 | -9.9
O=C(COC(=O)CSc1ccc([N+](=O)[O-])cc1)NCC1CCCO1 (stereo not shown) | 12.3
CCOc1ccc(NC(=S)N2CCC(C(O)(c3ccccc3)c3ccccc3)CC2)cc1 | -13
COc1ccc(C2Nc3ccccc3C(=O)N2Cc2ccccc2)cc1Cn1nnc2ccccc21 (stereo not shown) | -25.1
COc1ccc(C/C(N)=N/OC(=O)c2cccs2)cc1 | 12.8
N#Cc1ccsc1NC(=O)COC(=O)c1cc(Br)ccc1O | -22.2

SMILES | hERG current change (%, negative = inhibition) at 10uM [%]
CN(C)CCC(O)(c1ccccc1)c1ccccc1.Cl | -20.2
O=C(O)CC(CC(=O)Nc1ccccc1C(=O)O)c1ccccc1 (stereo not shown) | 3.3
Cc1cc(C)nc(N2CCC(C(=O)NC3CCCCCC3)CC2)n1 | -4.75
O=C(CCCN1C(=O)c2ccccc2C1=O)Nc1cccc(S(=O)(=O)NC2=NCCC2)c1 | 13.5
COc1ccc(Cl)cc1NC(=O)CCS(=O)(=O)c1ccc(Br)cc1 | 3.8
O=C(NCCN1CCN(c2ccccc2)CC1)Nc1cccc(Br)c1 | -58.1
O=C(Nc1cccc(-c2csc(Nc3ccccc3)n2)c1)c1ccccc1 | 2.4
Clc1ccc(CN2CCCCCCC2)cc1Cl | 3.83
O=C(NCCCn1ccnc1)C(Cc1ccccc1)N1C(=O)c2ccccc2C1=O (stereo not shown) | -34.5
CCOC(=O)c1cnc2c(C)cccc2c1NCCCN1CCOCC1 | -72.8
O=C(Nc1cccc(-c2cscn2)c1)C1CCN(Cc2ccc(CO)o2)CC1 | -3.02
CCC1C(=O)NCCN1C(=O)c1cccc(OC2CCN(S(=O)(=O)N(C)C)CC2)c1 (stereo not shown) | 14
O=C(COc1ccc(F)cc1)NCC1(N2CCOCC2)CCCCC1 | -27.9
COc1cc(C2NC(=O)c3ccccc3O2)cc(OC)c1OC (stereo not shown) | -9.55
Cl.O=C(CCN1CCCCCC1)Nc1cccc(F)c1 | -23.6
CC(C(=O)N1CCc2ccccc21)N(C)CC(=O)Nc1ccccc1Cl (stereo not shown) | -29.2
COC(=O)c1cc(C(=O)OCC(=O)N(C)C2CCS(=O)(=O)C2)cc([N+](=O)[O-])c1 (stereo not shown) | 7.96
Cc1ccc2nc3nc(NCC4CCCO4)c(C(=O)NC4CCCCC4)cc3c(=O)n2c1 (stereo not shown) | -78.1
COc1ccc(C(=O)CC(=O)Nc2ccc([N+](=O)[O-])cc2)cc1 | -1.39
CN=c1sc2ccccc2n1CC(O)COCc1ccco1 (stereo not shown) | -65.4
Cc1cccc(NC(=O)COC(=O)Cc2cccc(C(F)(F)F)c2)c1C | 22.8
COc1ccc2c(c1)c(C(=O)CN1CCN(C)CC1)c(C)n2Cc1ccccc1 | -35

SMILES | hERG current change (%, negative = inhibition) at 10uM [%]
Cc1ccc(CSc2ncnc3ccccc23)cc1 | 11.3
Cc1ccc2ncnc(NCCCN3CCOCC3)c2c1 | -13.6
Cc1oc(-c2cccs2)nc1CN1CCC(c2ccccc2)CC1 | -66.5
N#CC[N+]1(CCCNP2(=O)C=C(c3ccccc3)OC(c3ccccc3)=C2)CCOCC1.[Cl-] | -63.5
O=C(NCCN1CCN(c2ccccc2)CC1)c1cccn2c(=O)c3ccccc3nc12 | -63
Cc1nn(Cc2ccccc2Cl)c2sc(C(=O)NC(C)(C)C)cc12 | 10.7
Cc1cc(C)n2nc(C(=O)OCC(=O)Nc3ccc4c(c3)OC(F)(F)O4)nc2n1 | -63.8
N#CCCn1cc(C(=O)Nc2ccccc2Cl)c(-c2ccc(F)cc2)n1 | 14
CCc1ccc(S(=O)(=O)NCc2cn3ccsc3n2)s1 | 6.83
CCCN1C(=O)c2cc(C(=O)NC3CCCC3)ccc2C1O (stereo not shown) | -2.01
O=C1NC(=Nc2ccccc2)c2ccc([N+](=O)[O-])cc21 | 3.21
CC(=O)Nc1ccc(C(=O)CSc2nc3ccccc3n2CC(=O)N2CCCC2)cc1 | 11.1
COc1ccc(CCNC(=O)c2cc3c(=O)n4ccccc4nc3n(CCCN3CCOCC3)c2=N)cc1OC | -75.1
N#Cc1ccc(-c2ccc(Cl)cc2)nc1SCC(=O)c1cccc(Cl)c1 | 28.9
COc1ccc2[nH]c(=O)c(CN(CCCN(C)C)C(=O)Nc3ccc(F)cc3)cc2c1 | -65.7
Cc1ccc(SCCC(=O)NCc2ccncc2)cc1 | -61.9
CCN(Cc1ccncc1)C(=O)c1cc(COc2ccc(OC)cc2Cl)on1 | -22.6
Cc1ccccc1CC(=O)Nc1ccc2c(c1)CCC2 | 18.3
COc1ccc(/C=C(\NC(=O)c2ccc(C)cc2)C(=O)NCCCn2ccnc2)cc1OC | 8.48
CCOc1ccc(CCNC(=O)CCS(=O)(=O)c2ccc(Br)cc2)cc1OCC | 13.8
CCc1cccc(NC(=O)CCSCCC(=O)Nc2cccc(CC)c2)c1 | -9.75
CCOC(=O)C1=C(CN2CCN(C(=O)c3ccco3)CC2)NC(=O)NC1c1ccc(OC(C)C)cc1 (stereo not shown) | -69.3

SMILES | hERG current change (%, negative = inhibition) at 10uM [%]
Cc1ccc(C(=O)CSc2nc3ccccc3c(=O)n2N)o1 | -1.95
CC1(C)CC(OC(=O)c2ccccc2)CC(C)(C)N1 | 9.14
COc1ccccc1CNC(=O)C(NC(=O)C1CCCCC1)C(C)C (stereo not shown) | 1.84
COc1cc(NC(=O)C2CCN(c3cnccn3)CC2)cc(OC)c1OC | 19.5
COc1ccc(C(=O)NCCNc2nc3cc(C)c(C)cc3cc2C)cc1 | 7.22
COc1ccc(OCC2NCCc3cc(OC)c(OC)cc32)cc1 (stereo not shown) | -8.93
Cc1ccc(NC(=O)c2nc[nH]c2C(=O)N2CCc3ccccc3C2)cc1 | 18.8
CCOC(=O)C1(CCOc2ccccc2)CCN(Cc2ccc(F)c(OC)c2)CC1 | -35.3
CCc1cc2c(s1)N(CC(=O)OC)C(=O)CN=C2c1ccccc1OC | 10.7
OC1CCCN(c2ncnc3c2nnn3Cc2c(F)cccc2Cl)C1 (stereo not shown) | 0.989
O=[N+]([O-])c1cc(S(=O)(=O)NCCc2ccccn2)ccc1Cl | -21.8
O=C(CSc1nnc(-c2cccs2)n1-c1ccccc1)NCC1CCCO1 (stereo not shown) | -74.1
O=C(COc1ccc2ccc(=O)oc2c1)N1CCN(C(=O)C2COc3ccccc3O2)CC1 (stereo not shown) | -46.2
COc1ccc(CN2CCN(S(=O)(=O)c3ccccc3)CC2)c(OC)c1.O=C(O)C(=O)O | -63.5
COc1ccc(C(=O)Nc2cc(Cl)ccc2-n2cncn2)c(OC)c1OC | -14.4
Cc1ccc2nc(Cl)c(C3CC(c4ccco4)=NN3S(C)(=O)=O)cc2c1 (stereo not shown) | -62.6
CC(=O)Nc1ccc(NC(=O)CSc2ccc3nnc(-c4cccnc4)n3n2)cc1 | 2.95
CCN1CCN(c2ccc(S(=O)(=O)N3CCCCC3)cc2NC(=O)c2ccc([N+](=O)[O-])s2)CC1 | -80.6
Cc1ccc([N+](=O)[O-])cc1S(=O)(=O)N1CCN(C)CC1 | 0.51
